# Screens deposited in PubChem BioAssay by National Center for Advancing Translational Sciences (NCATS).
# S2 tox: viability counter-screen for ATXN expression inhibitors. S2 cells (HEK-293 line with an ATXN2-luciferase reporter) viability, CellTiter-Fluor protease fluorescence, 24 h. Potency, µM (highest dose often 56.7 µM), usual class: cytotoxic. hit rate 0.49% among 400,000; also: nearly all actives have a fitted effect of over 40% in size
# 12-LOX inh: blocks human arachidonate 12S-lipoxygenase; P18054; purified 12hLO, xylenol orange hydroperoxide absorbance; Potency, µM (series often up to 108 µM), without a hit: at the highest dose activity change, negative = inhibition, actives largely listed as inhibitors; hit rate 1.1% among 580,000; AID 1671190; also: % is scaled to controls: 0 for no effect and ±100 for the full control effect
# Target sequence (P18054 whole entry, looked up): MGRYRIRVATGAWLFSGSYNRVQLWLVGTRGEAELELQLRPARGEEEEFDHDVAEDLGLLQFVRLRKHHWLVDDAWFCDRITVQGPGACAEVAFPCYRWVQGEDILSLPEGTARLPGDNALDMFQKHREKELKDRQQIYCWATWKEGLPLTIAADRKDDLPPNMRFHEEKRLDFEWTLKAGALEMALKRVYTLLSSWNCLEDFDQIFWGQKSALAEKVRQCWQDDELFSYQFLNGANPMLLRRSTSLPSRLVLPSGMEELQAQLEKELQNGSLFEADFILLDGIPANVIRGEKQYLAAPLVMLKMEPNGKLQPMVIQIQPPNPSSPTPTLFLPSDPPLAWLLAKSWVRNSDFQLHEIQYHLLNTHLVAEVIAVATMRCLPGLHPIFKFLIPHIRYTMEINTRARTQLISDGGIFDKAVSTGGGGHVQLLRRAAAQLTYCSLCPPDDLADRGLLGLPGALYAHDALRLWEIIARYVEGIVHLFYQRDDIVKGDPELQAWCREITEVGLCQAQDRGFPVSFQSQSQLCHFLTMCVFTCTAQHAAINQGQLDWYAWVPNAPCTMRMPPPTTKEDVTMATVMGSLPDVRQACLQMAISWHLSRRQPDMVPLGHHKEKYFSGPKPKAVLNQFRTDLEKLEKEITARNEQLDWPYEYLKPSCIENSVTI
#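 Hydroperoxide product was detected by ferrous iron/xylenol orange as the 573 to 405 nm absorbance ratio. Arachidonic acid at 40 uM (final) was turned over for 30 min at room temperature by 150 nM human 12hLO, pH 7.0 Hepes buffer, after 15 min compound preincubation.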
# TGFb inhibitor: inhibitors of TGF-b signaling | HepG2 CAGA-GFP TGF-b/SMAD3 reporter, GFP fluorescence, 18 h; TGF-beta stimulated, 500 pg/mL final | Potency, µM (doses to about 46.1 µM), for the others: top-dose activity, negative = inhibition, hits mostly inhibitors | hit rate 1.2% among 410,000 | AID 588855; also: % is scaled to controls: 0 for no effect and ±100 for the full control effect; nearly all actives have a fitted effect of over 65% in size
#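 Cell-based qHTS in HEPG2 carrying a CAGA-GFP Smad reporter; compounds added before 500 pg/mL final TGF-beta, 18 h incubation at 37 degrees C, GFP fluorescence quantified per cell by imaging cytometry.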
# HepG2 viability: counter-screen for TGF-b inhibitors: cytotoxicity in HepG2 cells. HepG2 CAGA-GFP viability, ATP luminescence, 18 h. Potency, µM (doses to about 46.1 µM), for the others: at the highest dose activity change, negative = cytotoxicity, hits mostly cytotoxic. hit rate 0.76% among 410,000
#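 HepG2 CAGA-GFP cells (1000/well, DMEM with 1% FBS) received compound, then TGF-beta at 500 pg/mL final, and were incubated 18 hours at 37 degrees C. Viability was read by CellTiter-Glo luminescence. Media-only wells were set as complete cell-killing and DMSO as no toxicity.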
# ATXN2 expr inh: inhibitors of ATXN2 expression; HEK-293 ATXN2-luciferase reporter, luminescence, 24 h; Potency, µM (doses to about 57 µM), for the others: at the top dose activity change, negative = inhibition, usual class: inhibitors; hit rate 0.72% among 360,000; also: % is scaled to controls: 0 for no effect and ±100 for the full control effect; nearly all actives have a fitted effect of over 55% in size
#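 qHTS (up to 57 uM final) was run with 24 h compound exposure of reporter cells at 37 °C. Each well was multiplexed: SteadyGlo luminescence measured ATXN2-luciferase expression after a fluorogenic Gly-Phe-AFC viability readout (25 uM final).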
# Starred values were filed as active, the others as inactive; i = inactive; u = inconclusive; x = no result shown; ! = a repeat was not active; [ ] = dose if it differs, or a comment. Compounds with a hit are over-represented: about 2.7% of the library has one in this group of screens. Calls follow the shape of the dose curve; as a rule, active = well fitted curve in the direction sought with a large enough effect; inconclusive = small, poorly fitted or top-dose-only effect, or another doubt; inactive = no such curve, though single readings can be large; an effect the other way counts as inactive or inconclusive. Potency is read from the fitted curve at half-maximal effect.
SMILES,S2 tox,12-LOX inh,TGFb inhibitor,HepG2 viability,ATXN2 expr inh
Cc1cccc(OCC(=O)Nc2ccc(S(=O)(=O)Nc3onc(C)c3C)cc2)c1C,i,39.8µM*!,3.1%,12.9%,-1.1%
CC(C)OCCCN1C(=O)c2[nH]nc(-c3ccccc3O)c2C1c1cccc(OCc2ccccc2)c1 (stereo not given),x,-10.9%,u,15.8µM*,x
COC(=O)c1ccc(NC(=O)C(NC(=O)c2ccccc2)C(C)C)c(C)c1 (stereo not given),x,-19.8%,x,x,x
CCCCCCC(C)NC(=O)Cc1cccs1 (stereo not given),x,-24.7%,x,x,x
Cn1cc(C(=O)CCl)c2ccccc21,x,-18.7%,12.6µM*,15.8µM*,x
Cc1cccc(C)c1OCC(=O)NCc1nnc(SCC(=O)NC2CCCCC2C)n1C (stereo not given),u,7.08µM*,3.2%,-10.8%,0.7%
Nc1scc2c(C(=O)N/N=C/c3ccc(Cl)cc3)nn(-c3ccccc3)c(=O)c12,i,6.31µM*,1.7%,0.2%,u
CCCCCc1c(-c2ccc(F)cc2)ncn1CCc1ccccc1OC,u,-38.7%,x,x,u
O=C(COC(=O)c1ccc(O)cc1O)NC1CCCCCC1,u,290.1%,-8.1%,-0.9%,x
COc1ccc(N2CSC3=C(C#N)C(c4cc(OC)ccc4OC)CC(=O)N3C2)c(OC)c1 (stereo not given),i,x,-5.9%,1.7%,-18.9%
Cn1c(=O)c2c(ncn2CC(=O)Nc2ccccc2Br)n(C)c1=O,x,-9.9%,x,x,x
COC(=O)[C@@]12CCCN1[C@H](c1ccc(-c3ccc(OC)cc3)c(OC)c1)[C@@H]1C(=O)N(C)C(=O)[C@@H]12,i,-20.9%,-12.6%,-28.4%,6.2%
CN=c1scc(-c2cccs2)n1/N=C/c1ccccc1,x,13.8%,x,x,x
O=C1NC(=O)C(=Cc2ccc(Cl)cc2Cl)S1,i,39.8µM*,u,-17.6%,3.3%
Cc1cc2c(cc1C)N(C(=O)CCl)CCN2C(=O)CCl,x,8.91µM*,u,-110.6%,u
CCc1sc(C(=O)OCC(=O)c2ccc3c(c2)OCCO3)cc1C,x,-2.6%,x,x,x
COc1ccc(-c2ccnc3nc(-c4cccs4)nn23)cc1OC,x,-1.1%,x,x,x
CCCc1ccc(Oc2cc(-n3ncc(C(C)=O)c3C)nc(C)n2)cc1,x,12.3%,x,x,x
O=C(OCc1nc2ccccc2o1)c1cccc(S(=O)(=O)N2CCCCCC2)c1,x,-7.1%,x,x,x
O=S(=O)(c1ccc(OC(F)(F)F)cc1)N1CCN(Cc2ncc(-c3ccc(F)cc3)o2)CC1,x,-9.4%,x,x,x
CCCCOC(=O)COc1ccc2c(=O)c(Oc3ccc(CC)cc3)c(C(F)(F)F)oc2c1,x,-25.8%,x,x,x
N#CC1=C2SCN(c3ccc(F)cc3)CN2C(=O)CC1c1cccc(F)c1 (stereo not given),i,6.31µM*,0.1%,-46.0%,-1.8%
COc1ccc(N2C(S)=C(C#N)C(=O)NC2c2ccco2)cc1 (stereo not given),i,44.7µM*,-19.1%,-3.1%,23.2%
Nc1nnc(SCC(=O)N(C2CCCCC2)C2CCCCC2)s1,x,-0.8%,x,x,x
Oc1ccc(C[C@H]2CN([C@@H](Cc3cccc(O)c3)CN3CCC[C@@H]3CN3C(=S)NC[C@@H]3Cc3ccccc3)C(=S)N2CC2CCCCC2)cc1,12.6µM*,u,5.01µM*,-45.5%,15.8µM*
SMILES,S2 tox,12-LOX inh,TGFb inhibitor,HepG2 viability,ATXN2 expr inh
COc1cccc(CNC(=O)C2CCN(C(=O)N3CC(C)Oc4ccc(C)cc43)CC2)c1 (stereo not given),x,-9.8%,x,x,x
CC(=O)N(CCC1(c2ccccc2)CCOC(C)(C)C1)Cc1ccccc1 (stereo not given),x,9.1%,x,x,x
CC(C)c1nc(CN(C)C(=O)N[C@H](C(=O)N[C@@H](Cc2ccccc2)C[C@H](O)[C@H](Cc2ccccc2)NC(=O)OCc2cncs2)C(C)C)cs1,u,-23.8%[57.4 µM],x,x,27.3µM*!
N#C/C(=C\c1ccc(O)c(O)c1)C(=O)NCCCc1ccccc1,i,28.2µM*!,-1.8%,-24.3%,-21.5%
O=C(NCCC12CC3CC(CC(C3)C1)C2)C12CC3CC(CC(C3)C1)C2,x,7.8%,x,x,x
O=C1NC(=S)SC1=Cc1ccccc1Br,i,u,u,-25.2%,11.7%
CC1(C)CC(N=c2cc(-c3ccccc3)oc3ccc(Cl)cc23)CC(C)(C)N1,i,u,u,15.8µM*,0.6%[11.3 µM]
O=C1CCCCCN1Sc1ccccc1,i,15.8µM*,u,-38.5%,-0.1%
Cc1ccccc1NC(=O)CN(C)C1=NS(=O)(=O)c2ccccc21,x,3.4%,x,x,x
COc1ccc(-c2noc([C@@H]3Cc4nc[nH]c4CN3C(=O)Nc3ccc(Cl)cc3)n2)cc1,x,11.8%,x,x,x
O=C(Cc1ccc(F)cc1)N1CCC2(CC1)NC(=O)N(c1ccccc1Cl)N2,x,1.26µM*,x,x,x
CC(C)c1ccc(/C=N/NC(=O)c2ccccn2)cc1,i,-0.9%,3.2%,-22.2%,12.6µM*
CC(C)C[C@H]1CNC(=S)N1CC1CCCN1C[C@H](Cc1ccc(O)cc1)N1C[C@H](Cc2ccccc2)N(CC2CCCCCC2)C1=S (stereo not given in full),i,u,u,-27.3%,-11.7%
CCOc1ccccc1N1CC(c2nc3ccccc3n2CCCOc2ccc(OC)cc2)CC1=O (stereo not given),i,0.0%,0.3%,-2.8%,9.1%
CCNC(=O)NC(=O)COC(=O)c1csc(NCc2ccccc2)n1,x,-2.1%,x,x,x
Cc1ccc(NC(=O)CCc2ncc(-c3c(F)cccc3F)o2)cc1C,x,-5.3%,x,x,x
COc1ccc(-c2cccc(CCC(=O)N3CCN(c4cc(C)ccc4C)CC3)c2)cc1,i,-4.7%,u,-11.0%,-10.5%
COC(=O)c1cnc(NC(=O)Cc2cccc3ccccc23)s1,x,11.3%,x,x,x
CONC(=O)CSCC(=O)Nc1cccc(C)c1,x,-35.1%,x,x,x
CCC[C@@H](CN[C@@H](CNC)C(C)C)NCCCCc1ccccc1,u,16.9%,u,15.8µM*,u
CC(C)=CC[C@@H](O)C1=CC(=O)c2c(O)ccc(O)c2C1=O,x,2.17µM*,x,x,u
O=C(/C=C/c1cccs1)OCC(=O)c1ccc2c(c1)-c1ccccc1C2,x,-7.1%,x,x,x
CC(=O)c1ccc(NC(=O)C2CC(=O)N(C(C)(C)C)C2)cc1 (stereo not given),x,-27.8%,x,x,x
COc1cc(/C=C2/C(=O)NN(c3ccc(F)cc3)C2=O)cc(Cl)c1O,i,u,0.1%,3.8%,-37.9%
Nc1nc(Sc2ccc([N+](=O)[O-])c3nonc23)c2[nH]cnc2n1,x,31.6µM*,u,-49.8%,14.1µM*
COc1ccc(C(C)=O)cc1CSCc1coc(-c2ccc(F)cc2)n1,x,5.8%,x,x,x
Cc1ccc(C2=Nc3ccc(Cl)cc3OC2)cc1,x,21.7µM*,x,x,38.4%
O=C(COc1ccc(F)cc1)Nc1cc(S(=O)(=O)N2CCCCC2)ccc1N1CCCCC1,i,6.31µM*,17.4%,-8.4%,-11.7%
CCN1C(=O)[C@@H]2[C@@H](c3ccc(-c4ccc5c(c4)OCO5)c(OC)c3)N3CCC[C@@]3(C(=O)OC)[C@@H]2C1=O,i,11.2µM*,-8.7%,0.4%,5.8%
